According to PubChem BioAssay AID720513 (Broad Institute, 2013):
The campaign covered roughly 2,100 compounds. About 480 (23%) were called active. Another 5% or so got no clear call; they are omitted.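 Rule for the calls: active = fitted curve reaches 40% activation at or below the top valid concentration, in every replicate test; inconclusive = replicate tests disagree on the call; inactive = the rest, including activity in the opposite direction.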 Not all results are given here. Results with a measured potency or affinity are listed apart.

test: PGC1a acetylation increase, cellular AlphaLISA – cell-based, cherry-picked samples, set 6, dose response (AID 720513); conditions: U2OS PGC1a acetylation AlphaLISA, overnight, 0 = neutral, -100 = inhibitor control; series mostly up to 19.5 µM; activation (acetylation increase): at the top concentration;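 note: cells made to overexpress flag tagged PGC1a plus GCN5 acetyltransferase by viral infection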

Activation (acetylation increase), inactive:
C=C[C@H]1CN2CCC1C[C@H]2[C@H](O)c1ccnc2ccc(OC)cc12 (some centres not stated) -22.3%
CN1/C(=C\C(=O)c2oc3ccccc3c2N)C(C)(C)c2ccccc21 18.8%
COC(C[C@H]1O[C@@H]1[C@H](O)[C@H](C)OCc1ccccc1)OC -0.97%
COc1ccc2[nH]c(C(=O)O)c(NC(=O)c3ccccc3[N+](=O)[O-])c2c1 18.8% [at 10 µM]
Cc1nc(Nc2ccc(S(N)(=O)=O)cc2)sc1C(=O)Nc1ccccc1 -27.8%
C[C@@H]1CN([C@H](C)CO)C(=O)CCCn2cc(nn2)CO[C@@H]1CN(C)C(=O)NC1CCCC1 18.2%
CC(=O)Nc1nc(C)c(Oc2ccc(Cl)cc2)c(=O)[nH]1 19.3%
CSc1nc2nccc(/C=C\c3ccccc3)n2n1 12.5%
COc1ccc(C(=O)OCC(=O)NCc2ccc3c(c2)OCO3)cc1[N+](=O)[O-] 15.8%
COC(=O)C(=Cc1ccc(OCc2ccc([N+](=O)[O-])cc2)c(OC)c1)C(=O)OC -2.54%
CCCn1c(SC(C)C(=O)NCC2CCCO2)nc2cc(Cl)ccc2c1=O (configuration not stated) 34.2%
O=C(CSc1nc(O)cc(=O)n1-c1ccccc1)N1CCCCC1 8.21%
C[C@@H]1CN([C@H](C)CO)S(=O)(=O)c2ccc(C3=CCCCC3)cc2O[C@H]1CN(C)Cc1ccccc1 -76.1% [at 21 µM]
Oc1ccc(C2CNCCc3c2cc(O)c(O)c3Cl)cc1 (configuration not stated) 2.77%
COC(=O)C1CCN(Cc2nnc(-c3ccccc3)o2)CC1 -1.11%
Cc1nc2ccccc2c(=O)n1NC(=O)c1ccc(Cl)c([N+](=O)[O-])c1 -65%
Cc1ccc2nc(SCC(=O)Nc3ccc(F)cc3)nc(=O)n2c1 -4.69%
CC(C(=O)OCn1nnc2ccccc2c1=O)N1C(=O)c2ccccc2C1=O (configuration not stated) 34.9%
O=C1C=CC2(C=C1)O[C@H](Cc1ccccc1)[C@@H](Cc1ccccc1)O2 -115%
CCOC(=O)C(CC)(CC)C(=O)/C=C/c1ccc(Br)cc1 -49%
CCOc1ccccc1CNC(=O)c1cc2oc3ccccc3c2n1C 37.7%
Cc1cccc(NC(=O)CNC(=O)Cn2ncc(Cl)c(Cl)c2=O)c1C -103%
CSCCC(NC(=O)c1ccc(Cl)cc1)C(=O)OCC(=O)Nc1cc(Cl)ccc1C (configuration not stated) -30.2%
CCOC(=O)c1cn(-c2ccccc2)nc1-c1cccnc1 15.8%
COc1ccc2c([N+](=O)[O-])c(N3CCCC3)[nH]c2c1 22.3%
COCCCNC1CS(=O)(=O)CC1O (configuration not stated) 20%
COc1ccc(N(C)S(=O)(=O)c2cccc(C(=O)Nc3ccc(-n4cnnn4)cc3)c2)cc1 36.9%
O=C(c1ccc2ccccc2c1)N1CCCC1 -0.375%
COc1ccc(CCNC(=O)C(=O)NCC2CCCO2)cc1OC (configuration not stated) 2.41%
COc1ccc(CCNC(=O)COC(=O)c2ccco2)cc1OC -6.46%
CCC(C)NCCOCCOc1ccc(C)cc1OC (configuration not stated) 19.7%
CCOC(=O)c1c(C)nc2sc3c(=O)n(-c4ccc(OC)cc4)cnc3c2c1-c1ccc(OC)cc1 28.6%
C[C@H]1CN([C@@H](C)CO)C(=O)c2cc(C#Cc3ccccc3)cnc2O[C@H]1CN(C)C(=O)c1ccccn1 -19.3%
CC1CN(C2CCN(C(=O)c3cccc(Cl)c3)CC2)CC(C)O1 (configuration not stated) -9.81%
CCOC(=O)C1(CC2CCCCO2)CCN(C(=O)Nc2ccc(SC)cc2)CC1 (configuration not stated) 12.1%
O=C1c2ccccc2C(=O)N1c1ccc(Cc2ccncc2)cc1 -10.4%
Cc1ccc(NC(=O)CC2=NC(=O)C(CC(=O)Nc3ccccc3F)S2)cc1 (configuration not stated) 32.5%
Cc1ccc(CCC(=O)Nc2ccc(Cl)cc2)o1 -15.7%
O=C(O)C1CCCN1S(=O)(=O)c1ccc(Br)s1 (configuration not stated) (tested in a mixture with another compound) 35.3%
COCCNC(=O)CCc1c(C)nc2c(c(C)nn2-c2ccc(C)c(C)c2)c1C 9.63%
C[C@H](CO)N1C[C@H](C)[C@@H](CN(C)Cc2cccnc2)Oc2cc(C3=CCCC3)ccc2S1(=O)=O -34.2%
Cc1cc(C)n(C(=O)c2ccc([N+](=O)[O-])cc2N)n1 -13%
Cc1ccc(-c2cc(C(=O)N3CCOCC3)c3ccccc3n2)o1 15.8%
COc1ccc(S(=O)(=O)Nc2ccccc2C)cc1C(=O)N1CCOCC1 8.1%
O=C(N=Nc1c(O)[nH]c2ccccc12)c1cc(-c2cccs2)[nH]n1 -2.84%
COc1ccccc1NC(=O)/C=C1\SCC(=O)N1C -5.62%
Oc1c(Cl)cc(CN2CCOCC2)c2cccnc12 -25.2%
COc1ccc2c3c([nH]c2c1)[C@H](CO)N(C(=O)c1ccncc1)CC31CN(C(=O)c2ccncc2)C1 -3.27%
Cc1nc(SCC(=O)NC2CCCC2)[nH]c(=O)c1C 9.58%
Cc1ccc(Cl)c(Cn2cnc3c(cnn3C(C)(C)C)c2=O)c1F 7.54%
C[C@H](CO)N1C[C@H](C)[C@@H](CN(C)C(=O)CCN2CCCCC2)Oc2ncc(C#Cc3ccccn3)cc2C1=O 13.1% [at 21 µM]
Cn1nnnc1Sc1ncnc2scc(-c3cc4ccccc4o3)c12 -88.9%
Cc1ccc(N2C(=O)N(CC(=O)Nc3ccc(C)cc3[N+](=O)[O-])C(=O)C2C)cc1 (configuration not stated) 14.9%
Cc1ccc(NC(=O)c2ccc(NCC3CCCO3)c([N+](=O)[O-])c2)cc1Cl (configuration not stated) -26%
CCc1ccc(NC(=O)Nc2ccncc2)cc1 -28.2%
O=C(CC(CC(=O)c1ccc(Br)cc1)c1cccnc1)c1ccc(Br)cc1 -9.39%
CC(C)(C)NC(=O)C(=O)NNC(=O)c1cccc([N+](=O)[O-])c1 9.46%
CC(C)(C)c1ccc(OCC(=O)NNC(=O)Nc2ccccc2)cc1 2.26%
N#CC1=C(N)Oc2n[nH]c(-c3ccccc3)c2C1c1ccncc1 (configuration not stated) -3.54%
CN(CC(=O)NCC1CCCO1)S(=O)(=O)c1cc(Cl)ccc1Cl (configuration not stated) 0.409% [at 10 µM]
Cc1noc(C)c1CSc1nnc(-c2cccnc2)n1C1CCCCC1C (configuration not stated) -5.8%
C/C=C/c1ccc2c(c1)O[C@H](CN(C)C(=O)C1CC1)[C@H](C)CN([C@@H](C)CO)S2(=O)=O 24.5%
Cc1ccc(S(=O)(=O)C(C#N)c2nc3ccccc3nc2N2CCCC2)cc1 (configuration not stated) 3.64%
O=C(NCc1ccc2c(c1)OCO2)c1ccc(NC(=O)C2CCCO2)cc1 (configuration not stated) 15.6%
CC(C)(C)OC(=O)N1CCCC(C(=O)Nc2cccc(C(=O)NCc3ccccc3)c2)C1 (configuration not stated) 8.42%
CCn1nnc(NC(=O)c2ccc(C(C)(C)C)cc2)n1 11%

outcome, inactive:
CN(Cc1cnc2nc(N)nc(N)c2n1)c1ccc(C(=O)N[C@@H](CCC(=O)O)C(=O)O)cc1
